From publication PMC12136788
Substitutions are numbered along the chain they refer to. Whole data set: some 24,000 sequences, median “enrichment r” near 0.99, cut for the highest 2% near 3.7. This is one part of a sample in which the highest values are shown more often than they occur.

T1: UNK ZnF1-3 (human, UniProt Q9C0B0 31-174)
T1 sequence: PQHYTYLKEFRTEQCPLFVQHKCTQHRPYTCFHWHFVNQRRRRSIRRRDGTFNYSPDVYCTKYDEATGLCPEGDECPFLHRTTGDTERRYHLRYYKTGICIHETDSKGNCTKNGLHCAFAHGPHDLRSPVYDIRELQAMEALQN

B1: chr1:89346535:89346536:+_ENSMUSG00000048000_ENSMUST00000174671|mus_hu|motif|central (ssRNA)
RNA: GGGAGUUCUACAGUCCGACGAUCAGCUGCCUCUUAAACGAGACAAAUUUUCAGCAGAAGGGCCCAAAACAAAAUGGUCCGGGUCCUCUGAAGUAAAAAUAUUUAUGGGAAAAAUCAGUUUUUGUAAGAAAGAAAAAUUAAGAACAACAGAGGAUUGAGCAUCA
B2: chr1:89346535:89346536:+_ENSMUSG00000048000_ENSMUST00000174671|mus_mus|motif|central (ssRNA)
RNA: GGGAGUUCUACAGUCCGACGAUCAAGAUGCCUCUUAAACGAGACAAAUUUUCACAUAAGGGCCCAAAACAAACUGGUCCGGGUCCUUGAAGUAAAAAUAUUUAUGGGAGGAGGGGAGAUCAGUUUUUAUAUGAAAGGAAAAUUCAACAGAGGAUUGAGCAUCA
B3: chr1:89346535:89346536:+_ENSMUSG00000048000_ENSMUST00000174671|mus_hu|FALSE|FALSE (ssRNA)
RNA: B1 RNA with G80U, G81A
B4: chr2:42509997:42509998:+_ENSG00000143924_ENST00000318522|hu_mus|hu_hu_hu_mus_True|78_78 (ssRNA)
RNA: GGGAGUUCUACAGUCCGACGAUCUCGCUGAGUCCUCUCCUCAUAAUUAAACAGGACUACUACUGAUGCGAUAAAAUAAACUAUCUCCCCUGUGGGAAGCAGGUAUACAUUCGCUCUACAGUCCUUUCCUCGAUAACCGUAUACCAACAGAGGAUUGAGCAUCA
B5: chr10:13251168:13251169:-_ENSMUSG00000019809_ENSMUST00000019945|mus_hu|FALSE|FALSE (ssRNA)
RNA: GGGAGUUCUACAGUCCGACGAUCAGCCAUAUUGUCUAGAAGUCUACUAAAACCUCGGUUUAAACAGGUAUUCAAAACUGUACUAAAAUCUGGGCUUUCCAACAUGUCUCUAGUUUCAUUGAGAAGUUUAAUAGUGGUAAUGUCCAACAGAGGAUUGAGCAUCA
B6: chr16:732453:732454:+_ENSG00000103266_ENST00000219548|hu_mus|FALSE|FALSE (ssRNA)
RNA: GGGAGUUCUACAGUCCGACGAUCUGCCAGGCAGGACAUGGGGCCUCAAUAGUCCUCUACCCAGCCGUUCUCAGAGAUGAAAGCGUCAAUGACUUCCUUCAUGGCCAAGUUGGGGAUGAGCUGUUCCUGGGUCAGAGGGCUCCGCAACAGAGGAUUGAGCAUCA
B7: chr9:95013113:95013114:-_ENSG00000196305_ENST00000443024|hu_hu|hu_hu_hu_mus_False|1_88 (ssRNA)
RNA: GGGAGUUCUACAGUCCGACGAUCCUCAGUCAGAAAGGGCGUGUAAGGAGCCAUAAGUCUGCACAGAGAAAGCAGGACACUGAACAGUGUCUCCAGAGCCAUGACACAGUCUUCCACCCCACUCUCACCCUUUAACCUUCUGCGCAACAGAGGAUUGAGCAUCA
B8: chr7:135612270:135612271:-_ENSG00000105887_ENST00000393085|hu_mus|hu_hu_hu_mus_False|28_58 (ssRNA)
RNA: GGGAGUUCUACAGUCCGACGAUCGUUUUUUUCUGAGAUGUUAAAUAGUACUUCAGUGGAAAACAAAACUUAACCUUUCGCUAAUGCGUGUUGUACCAAAAGCAGACCAUGGUUUUACAUUUAUUCAAAAAUAUUAACAUUAAGCAACAGAGGAUUGAGCAUCA
B9: chr9:56975896:56975897:+_ENSMUSG00000042557_ENSMUST00000167715|mus_hu|FALSE|FALSE (ssRNA)
RNA: GGGAGUUCUACAGUCCGACGAUCACAUCAAAGCAUAUUUCUUUUAAUAAAAAAUUGACAGUAUGUACAUUAUGUACAAAAAAACAAGUUAAAAUUGUGUGUGUGUGUGCGUGUGUGUGUCAGAGAGUAAAGCUGGUGGAUGGCCAACAGAGGAUUGAGCAUCA
B10: chr16:30313237:30313238:-_ENSMUSG00000022533_ENSMUST00000100013|mus_mus|FALSE|FALSE (ssRNA)
RNA: GGGAGUUCUACAGUCCGACGAUCAACAACCCUGAGGGAGACCCACAUUAAAAAAUCUUAUUUAUUUAAAAAGUUAAAAAGCUACAUAUCAUUAUUUAACAAUUACUUUACCAGACAUUUCUGUCCUUUAAGUAUGUGCAUAAACAACAGAGGAUUGAGCAUCA
B11: chr7:135612270:135612271:-_ENSG00000105887_ENST00000393085|hu_mus|hu_hu_hu_mus_False|28_108 (ssRNA)
RNA: GGGAGUUCUACAGUCCGACGAUCGUUUCUGAGAUGUAUGUUAAAUAGUACUUCAGUGGAAAACAAAACUUAACCUUUUAUUAAUGCGUGUUGUACCAAAAGCAGACCAUGGUUUUACAUUUAUUCAAAAAUAUUAACAUUAAGCAACAGAGGAUUGAGCAUCA
B12: chr7:135612270:135612271:-_ENSG00000105887_ENST00000393085|hu_mus|hu_hu_hu_mus_False|38_48 (ssRNA)
RNA: GGGAGUUCUACAGUCCGACGAUCGUUUUUUUCUGAGAUGUUAAAUAGUACUUCAGUGGAAAACAAAACUUAACCUUUUAUUAAUGCAUGUAGUACCAGAAAGCAAAAUUUUAGCUUCAUUUAUUCAAAAAUAUUAACAUUAAGCAACAGAGGAUUGAGCAUCA
B13: chr7:135612270:135612271:-_ENSG00000105887_ENST00000393085|hu_mus|hu_hu_hu_mus_False|1_58 (ssRNA)
RNA: GGGAGUUCUACAGUCCGACGAUCGUUUUUUUCUGAGAUGUUAAAUAGUACUUCAGUGGAAAACAAAACUUAACCUUUCGCUAAUGCGUGUUGUACCAAAAGCAGACAUUUUAGCUUCAUUUAUUCAAAAAUAUUAAGAACAUUCAACAGAGGAUUGAGCAUCA
B14: chr7:135612270:135612271:-_ENSG00000105887_ENST00000393085|hu_mus|hu_hu_hu_mus_False|38_88 (ssRNA)
RNA: B12 RNA with G47U, A49C, C50A, U51G, C53G, A54G, G55A, U56G, A87G, A91U
B15: chr1:58468927:58468928:-_ENSMUSG00000026034_ENSMUST00000148330|mus_mus|mus_mus_mus_hu_False|28_48 (ssRNA)
RNA: GGGAGUUCUACAGUCCGACGAUCAAUUACUGAAAAAGAUGUUCAUUACCUUAGCUAUGUACUUAAUGAACCAAAUUACCCAAACAACAUAAAAUGUGCAAUAUAAAAAGCUAUACAAUUUACAAAGCUGUACAAAAUAACUUACAACAGAGGAUUGAGCAUCA
B16: chr11:94154035:94154036:-_ENSMUSG00000020863_ENSMUST00000107820|mus_mus|FALSE|FALSE (ssRNA)
RNA: GGGAGUUCUACAGUCCGACGAUCAAUAGUUAAGUUUUAAAGCAUAUGUUUCUGCCAAUGUACCAACACAAGAUGGACUUAAUACCAAAAAGAAAAAAAAAACAGUUCAACCUUUUUAUUAAAAAAAAAAAGAAAAAGAAAAAGCAACAGAGGAUUGAGCAUCA
B17: chr7:135612270:135612271:-_ENSG00000105887_ENST00000393085|hu_mus|hu_hu_hu_mus_False|28_38 (ssRNA)
RNA: B8 RNA with C78U, G79A, C80U, A98G, G101A, C102G, A103C, G104A, C106A
B18: chr16:30313237:30313238:-_ENSMUSG00000022533_ENSMUST00000100013|mus_hu|FALSE|FALSE (ssRNA)
RNA: GGGAGUUCUACAGUCCGACGAUCCAACCCUGAGGGAGACACACAUUAAAAAUCUUGUUAUUUAUUUAAAAAGUUAAAAAGUUACAUAUCAUUAUUUAACAAUUACUUUCCCAGACAUUUCUGUCCUUUAAGUAUGUGCAUAAACAACAGAGGAUUGAGCAUCA
B19: 19477749_19479453_500_CDS_ENSMUSG00000028228_ENSMUST00000029885|mouse|control|control (ssRNA)
RNA: GGGAGUUCUACAGUCCGACGAUCUCUGGCUUCCAUUUCAAACAAUACCACUCUGUUAUCCUUUAUUUCUUCUGCUGAAAUCGUAAUACUCCCUUUCCCUGCAGGUUUGCCAUUUUUGAGCACCAGUGGUCGAGUUAGCUUCUUCAACAGAGGAUUGAGCAUCA
B20: chr2:9572718:9572719:+_ENSG00000119203_ENST00000238112|hu_mus|FALSE|FALSE (ssRNA)
RNA: GGGAGUUCUACAGUCCGACGAUCGACGUGGCCGGCAUGGUAACACCAGAACUUGAUUCCUGCAACUUCCUUAACUUCAUGAAAAUUGAUGGUUUCGAUUUUGUCCAUGCUUUCUUCCAAGUCUGUCUCAGUGUACAGCAUGUCCAACAGAGGAUUGAGCAUCA
B21: chr17:61655871:61655872:+_ENSG00000136485_ENST00000310827|hu_hu|FALSE|FALSE (ssRNA)
RNA: GGGAGUUCUACAGUCCGACGAUCGGUGGGGUAUGGGUGGUCAAAGGUGUUUCUGCAAAUAAACUCUGAACUCUCCUCAUCUAAACCAACAAGCUGAACCUUGUUGUUGUACUCCUCCACGAAGCUGCCCAGCGCCAAGCGAAACAACAGAGGAUUGAGCAUCA
B22: chr5:37680062:37680063:+_ENSMUSG00000029121_ENSMUST00000031004|mus_hu|mus_mus_mus_hu_False|1_18 (ssRNA)
RNA: GGGAGUUCUACAGUCCGACGAUCUUUGGGUGUAGCUGGUACCUCGUACACAGGACCGUCAUACAUGCCCCUGGAAACCCCUUGCAAUCCAAAAACCUUAUUCCUGAUUUUGACGCGCUGGUAGAGAUGCUCCGGGAAUGGCUUCAACAGAGGAUUGAGCAUCA

Target: T1, UNK ZnF1-3
Assay: nsRBNS (natural sequence RNA bind-n-seq); RBNS binding buffer (assumed for nsRBNS): 25 mM Tris pH 7.5, 150 mM KCl, 3 mM MgCl2, 0.01% Triton X-100, 500 ug/ml BSA, 20 U/ml SUPERase-In, 4 C; UNK is unkempt and MSI1 is Musashi-1; names of the RNAs are library labels; protein concentration not given here; high values mean tight binding

Binder | binding signal
B1 | 10.8 enrichment R
B2 | 0.843 enrichment R
B3 | 14.4 enrichment R
B4 | 0.957 enrichment R
B5 | 1.27 enrichment R
B6 | 1.44 enrichment R
B7 | 1.12 enrichment R
B8 | 1.03 enrichment R
B9 | 5.76 enrichment R
B10 | 4.91 enrichment R
B11 | 0.924 enrichment R
B12 | 1.66 enrichment R
B13 | 0.611 enrichment R
B14 | 4.08 enrichment R
B15 | 0.529 enrichment R
B16 | 6.23 enrichment R
B17 | 0.956 enrichment R
B18 | 3.61 enrichment R
B19 | 0.645 enrichment R
B20 | 0.798 enrichment R
B21 | 1.21 enrichment R
B22 | 0.867 enrichment R
